Experimental data published in PubChem BioAssay (EPA / NIEHS).
Results filed as inconclusive are left out. The source made the active and inactive calls. The calls were made as follows: active = hit-call score of the fitted dose curve at least 0.9, where 1 is the maximum; inconclusive = response in the unintended direction; inactive = score below 0.9.

How the values were obtained:
[1] = biological target: Estrogen receptor (Homo sapiens) (UniProt P03372); test: CCTE_Deisenroth_AIME_96WELL_LUC_Active: CCTE's 96-well Estrogen Receptor Transactivation Assay with AIME metabolic competence (ERTA luciferase; metabolism positive), Deisenroth Lab (AID 2284023)
Sequence of Estrogen receptor (Homo sapiens) (P03372 whole entry, looked up): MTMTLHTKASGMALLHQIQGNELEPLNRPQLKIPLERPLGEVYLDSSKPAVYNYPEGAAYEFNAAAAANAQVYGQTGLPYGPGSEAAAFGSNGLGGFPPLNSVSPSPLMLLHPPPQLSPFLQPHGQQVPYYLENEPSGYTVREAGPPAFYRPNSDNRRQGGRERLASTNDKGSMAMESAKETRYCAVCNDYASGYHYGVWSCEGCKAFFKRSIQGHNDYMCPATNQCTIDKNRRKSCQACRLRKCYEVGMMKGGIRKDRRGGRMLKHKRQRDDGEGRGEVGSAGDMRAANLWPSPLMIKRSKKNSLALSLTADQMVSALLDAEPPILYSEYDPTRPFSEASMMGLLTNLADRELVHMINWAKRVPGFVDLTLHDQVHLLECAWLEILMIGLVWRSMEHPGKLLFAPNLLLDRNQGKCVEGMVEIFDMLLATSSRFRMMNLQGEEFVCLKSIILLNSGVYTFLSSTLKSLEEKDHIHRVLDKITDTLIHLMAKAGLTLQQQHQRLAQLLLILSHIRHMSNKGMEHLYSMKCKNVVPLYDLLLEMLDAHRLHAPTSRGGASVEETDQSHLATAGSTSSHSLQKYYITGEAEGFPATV
In short: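 Metabolism-positive mode: induced rat hepatic S9 in alginate microspheres conditions test solutions (0.002 - 200 uM, 10 points) for 2 hours. VM7Luc4E2 ER luciferase reporter cells then exposed 24 h; positive-direction fit against 17beta-estradiol, n=4 typical.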

[2] = biological target: Estrogen receptor (Homo sapiens) (UniProt P03372); test: CCTE_Deisenroth_AIME_96WELL_LUC_Inactive: CCTE's 96-well Estrogen Receptor Transactivation Assay without AIME metabolic competence (ERTA luciferase; metabolism negative), Deisenroth Lab (AID 2284025)
In short: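 Metabolism-negative arm: chemicals (0.002–200 uM, 10 points) incubated 2 h with alginate-water microspheres, then medium moved onto VM7Luc4E2 cells for 24 h luciferase read-out. Positive direction vs 17beta-estradiol; n≥4 experiments.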

For C(#Cc1ccccc1)c1ccccc1, the AC50 [1] was 32.3 µM (active) and the AC50 [2] was 28.5 µM (active).
